Experimental findings from the supplement of paper PMC8291772 are described below.

± gives the standard error. Whole data set: some 1,300 sequences, median “fluorescence a.u.” near 420, cut for the highest 2% near 1,100. The entries come from a sample that favours the highest values as a whole.

Sequence of terminal deoxynucleotidyl transferase (calf thymus) (P06526 whole entry): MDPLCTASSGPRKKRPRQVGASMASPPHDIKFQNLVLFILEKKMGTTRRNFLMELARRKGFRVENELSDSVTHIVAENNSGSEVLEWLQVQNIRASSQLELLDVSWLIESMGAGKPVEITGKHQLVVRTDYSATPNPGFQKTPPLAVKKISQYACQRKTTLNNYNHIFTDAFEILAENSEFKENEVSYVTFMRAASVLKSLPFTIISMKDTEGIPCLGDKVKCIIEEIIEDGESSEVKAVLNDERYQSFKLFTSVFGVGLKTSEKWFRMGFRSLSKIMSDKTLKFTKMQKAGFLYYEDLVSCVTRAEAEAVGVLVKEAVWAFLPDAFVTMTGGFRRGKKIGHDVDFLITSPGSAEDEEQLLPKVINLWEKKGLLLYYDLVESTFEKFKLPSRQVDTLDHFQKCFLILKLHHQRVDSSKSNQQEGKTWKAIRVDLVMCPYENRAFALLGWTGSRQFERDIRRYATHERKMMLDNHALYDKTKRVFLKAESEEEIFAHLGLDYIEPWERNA

This experiment concerns the target terminal deoxynucleotidyl transferase (calf thymus) (UniProt P06526). The experiment in a line: TdT poly-dT extension signal (Cy3 hybridisation fluorescence, uncapped minus capped) (fluorescence a.u.); higher = more efficient initiation of TdT extension. Conditions: initiator chemistry: 2'-O-methyl-RNA, free 3'-OH (5'-tethered via HEG linker). How it is done: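 All mono- to pentamer 2'-O-methyl-RNA initiators were made by photolithographic in situ synthesis (3'-NPPOC amidites, reverse direction, free 3'-OH) on glass on a hexaethylene glycol linker. Each was made in uncapped and DMTr-dT-capped versions, about 11 replicates each. Arrays were extended with calf thymus TdT (0.2 U/uL), 100 uM dTTP and 0.25 mM CoCl2 for 120 min at 37 C, hybridised with an rA18-Cy3 probe and scanned at 532 nm. The value is the mean uncapped minus the mean capped signal. IDs are written 3'->5' and are reversed to 5'->3'; all nucleotides are 2'-OMe.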
For the sequence GCGGG, the “TdT poly-dT extension signal” value was 285 ± 16.

For AACCG, the “TdT poly-dT extension signal” value stood at 293 ± 26.

Take CCAGA: the “TdT poly-dT extension signal” value came to 833 ± 99.

Turning to CAUGG, the “TdT poly-dT extension signal” value was 217 ± 15.

AUGUG: the “TdT poly-dT extension signal” value was found to be 141 ± 13.

As to UAGU, the “TdT poly-dT extension signal” value amounted to 371 ± 23.

For the sequence UUCAU, the “TdT poly-dT extension signal” value worked out at 442 ± 20.

Regarding CCUA, the “TdT poly-dT extension signal” value amounted to 528 ± 39.

In the case of CAGU, the “TdT poly-dT extension signal” value is 512 ± 30.

For CCUAG, the “TdT poly-dT extension signal” value is 353 ± 33.

Consider UGAAA, for which the “TdT poly-dT extension signal” value worked out at 894 ± 54.

On to CAAA, for which the “TdT poly-dT extension signal” value was 1010 ± 77.

With GCCAA, the “TdT poly-dT extension signal” value was 696 ± 70.

Take CUCC: the “TdT poly-dT extension signal” value is 396 ± 35.

On to GGAG, for which the “TdT poly-dT extension signal” value stood at 374 ± 20.

As for CAGGC, the “TdT poly-dT extension signal” value stood at 1060 ± 81.

For ACCUA, the “TdT poly-dT extension signal” value stood at 571 ± 34.

As for UAAGG, the “TdT poly-dT extension signal” value came out at 350 ± 28.

Turning to AGCGA, the “TdT poly-dT extension signal” value turned out to be 556 ± 38.

With GGCGG, the “TdT poly-dT extension signal” value came out at 310 ± 26.

Turning to GACGC, the “TdT poly-dT extension signal” value came out at 1120 ± 110.

In the case of CCGCG, the “TdT poly-dT extension signal” value stood at 351 ± 19.

With CGCUG, the “TdT poly-dT extension signal” value was 264 ± 25.

Take CUAUA: the “TdT poly-dT extension signal” value came out at 436 ± 37.

For CGCU, the “TdT poly-dT extension signal” value stood at 427 ± 65.

On to UCACC, for which the “TdT poly-dT extension signal” value turned out to be 396 ± 31.

As to UGUGA, the “TdT poly-dT extension signal” value came out at 362 ± 29.

With AUUAU, the “TdT poly-dT extension signal” value came out at 330 ± 49.

Turning to CCCAU, the “TdT poly-dT extension signal” value came to 552 ± 28.

Consider CAUGU, for which the “TdT poly-dT extension signal” value worked out at 374 ± 35.

As to AAUGA, the “TdT poly-dT extension signal” value came out at 403 ± 20.

Take UGGU: the “TdT poly-dT extension signal” value stood at 453 ± 25.

For the sequence CAGCU, the “TdT poly-dT extension signal” value turned out to be 361 ± 26.

As to AACGA, the “TdT poly-dT extension signal” value came out at 620 ± 72.

For UCAGC, the “TdT poly-dT extension signal” value came out at 1040 ± 72.

Regarding UCGGU, the “TdT poly-dT extension signal” value came out at 469 ± 22.

As for UUAC, the “TdT poly-dT extension signal” value was 418 ± 28.

For the sequence UAAAA, the “TdT poly-dT extension signal” value was found to be 1190 ± 120.

As for UAAG, the “TdT poly-dT extension signal” value was 401 ± 44.

On to CUUAC, for which the “TdT poly-dT extension signal” value is 422 ± 38.

As to CAAG, the “TdT poly-dT extension signal” value was 600 ± 36.

Consider GAAAG, for which the “TdT poly-dT extension signal” value was 560 ± 51.

Turning to AACAG, the “TdT poly-dT extension signal” value is 567 ± 34.

Take AAAA: the “TdT poly-dT extension signal” value stood at 1010 ± 74.

As to AGGAG, the “TdT poly-dT extension signal” value stood at 436 ± 25.

With GGUA, the “TdT poly-dT extension signal” value was determined as 376 ± 23.

As to CCCCG, the “TdT poly-dT extension signal” value amounted to 227 ± 18.

CAUG: the “TdT poly-dT extension signal” value is 261 ± 26.

With CCCG, the “TdT poly-dT extension signal” value turned out to be 312 ± 43.

Regarding UAACA, the “TdT poly-dT extension signal” value stood at 312 ± 21.

As to AGAGC, the “TdT poly-dT extension signal” value was 1140 ± 83.

Regarding GUAUG, the “TdT poly-dT extension signal” value came to 157 ± 12.

As to GAUUA, the “TdT poly-dT extension signal” value was determined as 366 ± 28.

With GCGAA, the “TdT poly-dT extension signal” value was determined as 1000 ± 120.

Consider AAUG, for which the “TdT poly-dT extension signal” value amounted to 175 ± 23.

AGUG: the “TdT poly-dT extension signal” value stood at 231 ± 23.

UCAUU: the “TdT poly-dT extension signal” value stood at 329 ± 26.

With AUUCC, the “TdT poly-dT extension signal” value stood at 377 ± 21.

GCGC: the “TdT poly-dT extension signal” value is 946 ± 73.

Turning to UCAGG, the “TdT poly-dT extension signal” value was determined as 384 ± 36.

In the case of UAAAG, the “TdT poly-dT extension signal” value is 531 ± 53.

On to AAAGU, for which the “TdT poly-dT extension signal” value is 535 ± 51.

Take UUUCA: the “TdT poly-dT extension signal” value was 224 ± 24.

On to GACA, for which the “TdT poly-dT extension signal” value is 349 ± 28.

With CGGGC, the “TdT poly-dT extension signal” value came to 1070 ± 81.

Take UCGC: the “TdT poly-dT extension signal” value stood at 1140 ± 90.

Take CCAGC: the “TdT poly-dT extension signal” value came to 1240 ± 140.

As for CGGUU, the “TdT poly-dT extension signal” value stood at 300 ± 22.

Consider CAAGA, for which the “TdT poly-dT extension signal” value turned out to be 858 ± 93.

For the sequence CACUG, the “TdT poly-dT extension signal” value was found to be 276 ± 22.

In the case of CUAGC, the “TdT poly-dT extension signal” value was determined as 785 ± 76.

As to AAAAA, the “TdT poly-dT extension signal” value amounted to 1140 ± 80.

With UUCGU, the “TdT poly-dT extension signal” value was found to be 500 ± 42.

With AAUAC, the “TdT poly-dT extension signal” value is 583 ± 71.

With AGUU, the “TdT poly-dT extension signal” value was determined as 341 ± 23.

Regarding ACAGA, the “TdT poly-dT extension signal” value amounted to 899 ± 79.

In the case of UCGCU, the “TdT poly-dT extension signal” value is 401 ± 25.

CAUGC: the “TdT poly-dT extension signal” value was found to be 1140 ± 140.

UAAGC: the “TdT poly-dT extension signal” value was determined as 1190 ± 89.

Take GCGCA: the “TdT poly-dT extension signal” value came out at 351 ± 19.

Take GGGGG: the “TdT poly-dT extension signal” value was found to be 472 ± 39.

Take GAAAA: the “TdT poly-dT extension signal” value worked out at 1340 ± 160.

As to AUUC, the “TdT poly-dT extension signal” value was 339 ± 23.

As for CACA, the “TdT poly-dT extension signal” value amounted to 425 ± 22.

Take GGCUU: the “TdT poly-dT extension signal” value amounted to 336 ± 21.

CCUUC: the “TdT poly-dT extension signal” value was 341 ± 33.

For the sequence CGUAU, the “TdT poly-dT extension signal” value is 326 ± 32.

In the case of CGUCA, the “TdT poly-dT extension signal” value stood at 307 ± 18.

As for CACAU, the “TdT poly-dT extension signal” value amounted to 469 ± 23.

As to GGUAG, the “TdT poly-dT extension signal” value was found to be 272 ± 28.

For the sequence AAAAG, the “TdT poly-dT extension signal” value is 572 ± 40.

With CCAAC, the “TdT poly-dT extension signal” value stood at 725 ± 53.

Take AUACG: the “TdT poly-dT extension signal” value came out at 244 ± 16.

Consider UCUG, for which the “TdT poly-dT extension signal” value was 199 ± 16.

As to CAAAG, the “TdT poly-dT extension signal” value amounted to 703 ± 58.

Consider GAUA, for which the “TdT poly-dT extension signal” value was found to be 432 ± 34.

As for UCAGA, the “TdT poly-dT extension signal” value was determined as 821 ± 37.

Regarding ACAUC, the “TdT poly-dT extension signal” value stood at 447 ± 23.

Take GUAAC: the “TdT poly-dT extension signal” value stood at 558 ± 40.

Regarding AGAGA, the “TdT poly-dT extension signal” value was found to be 827 ± 77.

As to UCCGC, the “TdT poly-dT extension signal” value worked out at 1090 ± 36.

On to CAAAU, for which the “TdT poly-dT extension signal” value was 657 ± 54.

Regarding AAAGC, the “TdT poly-dT extension signal” value amounted to 1270 ± 67.

As to CGUAC, the “TdT poly-dT extension signal” value amounted to 482 ± 33.

ACCAC: the “TdT poly-dT extension signal” value is 681 ± 58.

For the sequence GAAGC, the “TdT poly-dT extension signal” value was found to be 1060 ± 81.

With AAUAA, the “TdT poly-dT extension signal” value worked out at 788 ± 62.

For CCCGC, the “TdT poly-dT extension signal” value stood at 1200 ± 97.

Turning to GGCUG, the “TdT poly-dT extension signal” value was 287 ± 31.

Turning to CUCGU, the “TdT poly-dT extension signal” value is 483 ± 44.

For AUCAC, the “TdT poly-dT extension signal” value is 729 ± 63.

Regarding UCGA, the “TdT poly-dT extension signal” value turned out to be 592 ± 34.

GUUG: the “TdT poly-dT extension signal” value came out at 156 ± 11.
